Compound activity deposited in PubChem by National Center for Advancing Translational Sciences (NCATS).
Rows were chosen to be rich in hits. Some 12% of all compounds tested hit in one or more screens of this group.
RORg inh: ROR gamma (mouse) transcription inhibition. P51450. Drosophila S2 Gal4-RORgamma UAS-luciferase reporter, 20 h. Potency, µM (highest dose often 53.6 µM), for inactives: top-dose activity change, negative = inhibition, usual class: inhibitors. hit rate 5.4% among 310,000; note: nearly all actives have a fitted effect of over 60% in size
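Schneider cells (Drosophila), stable Gal4 DBD–ROR gamma + UAS-luc; 1 hr cmpd preincubation; Cu2+ induction 700 uM final; 20 hr ambient; luminescence.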
VP16 counter: Gal4-VP16 reporter inhibition counter-screen; Drosophila S2 Gal4-VP16 UAS-luciferase, luminescence, 20 h; Potency, µM (highest dose often 53.6 µM), without a hit: at the top dose activity, negative = inhibition, most hits filed as inhibitors; hit rate 3.5% among 310,000;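 note: Gal4-VP16 expression switched on by copper sulfate through the metallothionein promoter; nearly all actives have a fitted effect of over 50% in size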
ALDH1A1 inh: blocks purified human ALDH1A1 activity. Purified ALDH1A1, NADH fluorescence, propionaldehyde substrate. Potency, µM (series often up to 75.3 µM), for the others: at the highest dose activity, negative = inhibition, actives largely listed as inhibitors. hit rate 7.3% among 220,000; active = well fitted inhibition curve with a large enough effect, not every such curve was filed as active; inconclusive = small, poorly fitted or top-dose-only effect, or another doubt; inactive = no such curve, though single readings can be large or run the other way;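 note: plate controls were no enzyme wells and a reference inhibitor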
Target sequence (P00352 whole entry, looked up): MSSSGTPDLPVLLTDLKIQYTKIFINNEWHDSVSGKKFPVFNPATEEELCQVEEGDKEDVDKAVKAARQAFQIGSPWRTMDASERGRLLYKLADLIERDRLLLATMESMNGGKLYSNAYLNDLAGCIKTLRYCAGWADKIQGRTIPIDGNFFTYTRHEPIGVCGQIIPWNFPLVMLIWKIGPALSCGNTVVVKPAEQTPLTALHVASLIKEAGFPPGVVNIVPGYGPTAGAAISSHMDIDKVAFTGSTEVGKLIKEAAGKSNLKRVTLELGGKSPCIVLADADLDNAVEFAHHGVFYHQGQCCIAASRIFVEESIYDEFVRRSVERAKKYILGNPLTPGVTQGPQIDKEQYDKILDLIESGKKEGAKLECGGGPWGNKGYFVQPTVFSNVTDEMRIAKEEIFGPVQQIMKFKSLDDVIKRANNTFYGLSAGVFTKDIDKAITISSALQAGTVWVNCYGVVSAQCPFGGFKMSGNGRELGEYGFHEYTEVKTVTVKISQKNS
Sfp PPTase inh: inhibitors of Bacillus subtilis Sfp phosphopantetheinyl transferase. Potency, µM, for the others: largest response in the series, negative = inhibition, usual class: inhibitors. hit rate 3.5% among 310,000. AID 1490. Biochemical Sfp PPTase activity, qHTS. Q9F4F7;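 note: the enzyme is Sfp with the accession as filed and its product quenches rhodamine fluorescence; 0% = enzyme reaction without inhibitor and -100% = no enzyme wells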
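Fluorescence-quenching assay: 15 nM Sfp-PPTase preincubated 15 min at room temperature with compound, then 5 uM rhodamine-CoA and 12.5 uM BHQ-2-labelled YbbR peptide added. Fluorescence (ex 525/em 598 nm) read at start and after 30 min; difference gives rate.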
PLK1 PBD inh: PLK1 (human) polo-box domain binding inhibition. hit rate 2.8% among 360,000. Plk1 PBD binding of FITC phosphopeptide, fluorescence polarization. Potency, µM, for inactives: max response, negative = inhibition, usual class: inhibitors. P53350; note: series mostly up to about 57 µM; nearly all actives have a fitted effect of over 65% in size
An asterisk follows results filed as active; [ ] = remark or other dose. Unless noted, calls come from the whole dose curve; as a rule, active = well fitted curve in the direction sought with a large enough effect; inconclusive = small, poorly fitted or top-dose-only effect, or another doubt; inactive = no such curve, though single readings can be large; an effect the other way counts as inactive or inconclusive. Unless noted, % is set by controls: 0 for no effect and ±100 for the full control effect; potency is the fitted concentration of half-maximal effect.

For O=C(COc1cccnc1[N+](=O)[O-])N1N=C(c2ccc(Cl)cc2)CC1c1ccco1 (stereo unspecified) the results were RORg inh 9%, VP16 counter -9%, ALDH1A1 inh 13µM*, Sfp PPTase inh inconclusive and PLK1 PBD inh 3%.
Screening Cc1cc(F)ccc1NC(=S)NC1CCCC1 returned RORg inh 6.3µM*, VP16 counter 10µM*, Sfp PPTase inh -2% and PLK1 PBD inh -2%.
`Cc1ccc(-c2nc3ccccc3c(=O)n2NC(=O)c2cccs2)cc1` gave RORg inh 38%, VP16 counter 0%, ALDH1A1 inh inconclusive, Sfp PPTase inh -11% and PLK1 PBD inh -3%.
For COc1cccc2cc(C(=O)CS(=O)(=O)c3ccc(C(C)(C)C)cc3)c(=O)oc12 the results were RORg inh 4%, VP16 counter 4%, Sfp PPTase inh 0% and PLK1 PBD inh 7.5µM*.
Screening COc1cc(C(=O)NC2CCN(CC(=O)Nc3cccc(C)c3C)CC2)cc(OC)c1OC returned RORg inh inconclusive, VP16 counter 21%, Sfp PPTase inh 9% and PLK1 PBD inh 27µM*.
`Fc1ccc(-n2c(-c3ccco3)nc3nc4ccccc4nc32)cc1` gave RORg inh -25%, VP16 counter -1%, ALDH1A1 inh inconclusive, Sfp PPTase inh 5% and PLK1 PBD inh -7%.
`Cc1ccc(C(=O)N[C@@H](Cc2ccccc2)C(=O)N2CCC3(CC2)NCCc2[nH]cnc23)cc1C` gave RORg inh 8%, VP16 counter 13%, Sfp PPTase inh 6% and PLK1 PBD inh 5%.
Cc1cc2nc(C3CCCN(C(=S)Nc4ccccc4C)C3)[nH]c2cc1C (stereo unspecified) was read as RORg inh 20µM*, VP16 counter -15%, ALDH1A1 inh -10%, Sfp PPTase inh 6% and PLK1 PBD inh -17%.
For Cc1ccc(S(=O)(=O)NCCn2nc(C)nc2C)cc1 the results were RORg inh -17%, VP16 counter -5%, Sfp PPTase inh 20% and PLK1 PBD inh -2%.
Cc1nnnn1CC(=O)Nc1cccc([N+](=O)[O-])c1 was read as RORg inh 5%, VP16 counter 2%, ALDH1A1 inh 2%, Sfp PPTase inh 14% and PLK1 PBD inh -6%.
CCOC(=O)C1CCCN(c2c(NCCCN(CC)c3cccc(C)c3)c(=O)c2=O)C1 (stereo unspecified) was read as RORg inh 18%, VP16 counter -3%, ALDH1A1 inh 0%, Sfp PPTase inh 3% and PLK1 PBD inh 24µM*.
`O=c1c(Cc2c(F)cccc2Cl)c(O)ccn1Cc1ccc2c(c1)OCO2` gave RORg inh -2%, VP16 counter -6%, ALDH1A1 inh 7.9µM*, Sfp PPTase inh 2% and PLK1 PBD inh 3%.
Screening O=C(C1CCCN(Cc2ccccc2)C1)N1CCCCC1 (stereo unspecified) returned RORg inh 14%, VP16 counter 1%, ALDH1A1 inh 20µM*, Sfp PPTase inh inconclusive and PLK1 PBD inh 0%.
Screening CCOc1ccc(-n2c(-c3ccco3)nc3c(cnn3-c3ccc(C)cc3)c2=O)cc1 returned RORg inh -8%, VP16 counter 2%, Sfp PPTase inh 23% and PLK1 PBD inh -7%.
`Cc1ccccc1Cc1n[nH]c(=S)n1N` gave RORg inh -31%, VP16 counter 0%, ALDH1A1 inh inconclusive, Sfp PPTase inh -30% and PLK1 PBD inh -11%.
Screening Cc1ccc(C(=O)N/C(=C/c2ccco2)C(=O)N2CCC(C)CC2)cc1 returned RORg inh 1%, VP16 counter 3%, Sfp PPTase inh 56µM* and PLK1 PBD inh -4%.
`CS[C@]12C(=O)C[C@]3(C)[C@@H](CC[C@@]3(O)C(=O)CO)[C@@H]1CCC1=CC(=O)CC[C@]12C` gave ALDH1A1 inh -11%[13.5 µM].
Screening CCNC(=O)C(=O)N/N=C/c1cc([N+](=O)[O-])ccc1O returned RORg inh 11µM*, VP16 counter inconclusive, ALDH1A1 inh -3%, Sfp PPTase inh 15% and PLK1 PBD inh 1%.
For COc1ccc(Br)c(Cn2c(C)c(C(=O)NCc3ccc(F)cc3)sc2=O)c1 the results were PLK1 PBD inh 4%.
For O=S(=O)(Oc1ccccc1-c1ccccc1)c1ccccc1 the results were PLK1 PBD inh -14%.
Screening O=C1NC(=S)N/C1=C\c1ccc(N2CCOCC2)cc1 returned RORg inh 15%, VP16 counter 4%, ALDH1A1 inh -2%, Sfp PPTase inh 9% and PLK1 PBD inh 3.8µM*.
`CCOC(=O)C1(CC)NC(c2ccco2)C2C(=O)N(CC)C(=O)C21` (stereo unspecified) gave RORg inh -32%, VP16 counter 2%[0.365 µM], ALDH1A1 inh 10%, Sfp PPTase inh 14% and PLK1 PBD inh -10%.
Cc1ccc(NC(=O)c2nc[nH]c2C(=O)N2CCN(c3ccccc3)CC2)cc1 was read as RORg inh 4.5µM*, VP16 counter 13µM*, Sfp PPTase inh 4% and PLK1 PBD inh 5%.
`CC1CCN(C(=O)CSc2nncn2-c2ccccn2)CC1` gave RORg inh -17%[10 µM], VP16 counter 2%, ALDH1A1 inh inconclusive, Sfp PPTase inh inconclusive and PLK1 PBD inh 27µM*.
CC(C)(C)Cc1c(-c2ccccc2)nc2ccc(Cl)cn12 was read as PLK1 PBD inh 3%.
`CNC(=O)C[C@@H]1C(=O)N(c2ccc(OC)cc2)CC1(C)C` gave PLK1 PBD inh 1%.
Screening CC(C)(C)c1ccc(S(=O)(=O)N2CCC(CO)(CC3CCCCO3)CC2)cc1 (stereo unspecified) returned RORg inh inconclusive, VP16 counter -3%, ALDH1A1 inh 0.32µM*, Sfp PPTase inh 7% and PLK1 PBD inh -8%.
Screening Cc1ccc(C)c(-c2nnc(NC(=O)Cc3ccccc3)o2)c1 returned RORg inh 1µM*, VP16 counter 1.1µM*, Sfp PPTase inh 24% and PLK1 PBD inh -4%.
`CCc1nn(CC(=O)NC(C)CCc2ccccc2)c(=O)c2cc3occc3n12` (stereo unspecified) gave RORg inh 1%, VP16 counter 1%, Sfp PPTase inh 17% and PLK1 PBD inh 24µM*.
